From PubChem BioAssay (Tox21)
Several values for one entry are separate records, joined by “and”; a condition that tells them apart may be missing. Equal values may be shown once. Inconclusive results are not listed. Activity calls are given as the source filed them. Calls follow the shape of the dose curve; as a rule, active = well fitted curve in the direction sought with a large enough effect in the repeat runs; inconclusive = weak or mixed curves; inactive = no such curve, though single readings can be large; an effect the other way counts as inactive or inconclusive.

How the values were obtained:
[1] = A CellTox Green Cytotoxicity Assay to monitor cytotoxicity in HEK293 cells - 40 hour (AID 1224871); also: nearly all actives have a fitted effect of over 45% in size; also: potency is read from the fitted curve at half-maximal effect
How it was run: (§1)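 Read-out: fluorescence of a cell-impermeant cyanine dye staining DNA of dead cells, proportional to cytotoxicity. HEK293, 600 cells/well with reagent, compound (23 nL DMSO) added after 5 h; reads at 0, 8, 16, 24, 32, 40 h.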

[2] = qHTS RealTime-Glo MT Cell Viability Assay in HEK293 cells - 16 hour (AID 1224872); also: nearly all actives have a fitted effect of over 50% in size; also: potency is read from the fitted curve at half-maximal effect
How it was run: (§2)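 Reads taken at 0, 8, 16, 24, 32 and 40 h from the same wells. HEK293 cells (600/well) carried RealTime-Glo reagents from seeding, with compound added after a 5 h settle at 37 C.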

[3] = qHTS RealTime-Glo MT Cell Viability Assay in HepG2 cells - 8 hour (AID 1224873); also: nearly all actives have a fitted effect of over 55% in size; also: potency is read from the fitted curve at half-maximal effect
How it was run: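 Real-time viability: cells seeded at 600 per well together with NanoLuc and cell-permeant prosubstrate, compounds added after 5 h incubation. Luminescence tracked at 0, 8, 16, 24, 32 and 40 h of exposure.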

[4] = qHTS RealTime-Glo MT Cell Viability Assay in HEK293 cells - 40 hour (AID 1224874); conditions: RealTime-Glo luminescence; max response: active compounds read low; also: nearly all actives have a fitted effect of over 50% in size; also: potency is read from the fitted curve at half-maximal effect
How it was run: (§3)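 Luminescence readout at each listed time point; HEK293, 600 cells/well, RealTime-Glo MT reagent added with cells; compounds pinned (23 nL in DMSO) after 5 h at 37 C; continuous culture at 37 C.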

[5] = A CellTox Green Cytotoxicity Assay to monitor cytotoxicity in HEK293 cells - 24 hour (AID 1224875); also: nearly all actives have a fitted effect of over 45% in size; also: potency is read from the fitted curve at half-maximal effect
How it was run: as §1

[6] = A CellTox Green Cytotoxicity Assay to monitor cytotoxicity in HepG2 cells - 16 hour (AID 1224876); also: nearly all actives have a fitted effect of over 45% in size; also: potency is read from the fitted curve at half-maximal effect
How it was run: (§4)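 HepG2, 600 cells/well premixed w/ CellTox Green; 5 h settle, 37 C/5% CO2; pintool cpd add (DMSO); 37 C, 40 h; fluorescence read at 0, 8, 16, 24, 32, 40 h.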

[7] = qHTS RealTime-Glo MT Cell Viability Assay in HepG2 cells - 32 hour (AID 1224877); also: nearly all actives have a fitted effect of over 55% in size; also: potency is read from the fitted curve at half-maximal effect
How it was run: (§5)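 HepG2 suspension premixed with RealTime-Glo reagents is plated at 600 cells per well and left 5 h at 37 C/5% CO2. Compounds in DMSO then go in, and bioluminescence reflecting viable cell number is recorded over 40 h.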

[8] = A CellTox Green Cytotoxicity Assay to monitor cytotoxicity in HepG2 cells - 24 hour (AID 1224878); also: nearly all actives have a fitted effect of over 45% in size; also: potency is read from the fitted curve at half-maximal effect
How it was run: as §4

[9] = A CellTox Green Cytotoxicity Assay to monitor cytotoxicity in HepG2 cells - 40 hour (AID 1224879); also: nearly all actives have a fitted effect of over 40% in size; also: potency is read from the fitted curve at half-maximal effect
How it was run: as §4

[10] = qHTS RealTime-Glo MT Cell Viability Assay in HEK293 cells - 0 hour (AID 1224880)
How it was run: as §3

[11] = A CellTox Green Cytotoxicity Assay to monitor cytotoxicity in HEK293 cells - 32 hour (AID 1224881); also: nearly all actives have a fitted effect of over 40% in size; also: potency is read from the fitted curve at half-maximal effect
How it was run: as §1

[12] = A CellTox Green Cytotoxicity Assay to monitor cytotoxicity in HepG2 cells - 0 hour (AID 1224882); also: nearly all actives have a fitted effect of over 35% in size
How it was run: as §4

[13] = A CellTox Green Cytotoxicity Assay to monitor cytotoxicity in HepG2 cells - 32 hour (AID 1224883); also: nearly all actives have a fitted effect of over 50% in size; also: potency is read from the fitted curve at half-maximal effect
How it was run: as §4

[14] = A CellTox Green Cytotoxicity Assay to monitor cytotoxicity in HEK293 cells - 8 hour (AID 1224884); also: nearly all actives have a fitted effect of over 35% in size; also: potency is read from the fitted curve at half-maximal effect
How it was run: as §1

[15] = qHTS RealTime-Glo MT Cell Viability Assay in HepG2 cells - 16 hour (AID 1224885); also: nearly all actives have a fitted effect of over 50% in size; also: potency is read from the fitted curve at half-maximal effect
How it was run: as §5

[16] = qHTS RealTime-Glo MT Cell Viability Assay in HEK293 cells - 24 hour (AID 1224886); also: nearly all actives have a fitted effect of over 50% in size; also: potency is read from the fitted curve at half-maximal effect
How it was run: as §2

[17] = qHTS RealTime-Glo MT Cell Viability Assay in HEK293 cells - 8 hour (AID 1224887)
How it was run: as §3

[18] = A CellTox Green Cytotoxicity Assay to monitor cytotoxicity in HEK293 cells - 16 hour (AID 1224888); also: nearly all actives have a fitted effect of over 35% in size; also: potency is read from the fitted curve at half-maximal effect
How it was run: as §1

[19] = qHTS RealTime-Glo MT Cell Viability Assay in HepG2 cells - 0 hour (AID 1224889); also: nearly all actives have a fitted effect of over 50% in size
How it was run: as §5

[20] = A CellTox Green Cytotoxicity Assay to monitor cytotoxicity in HepG2 cells - 8 hour (AID 1224890); also: nearly all actives have a fitted effect of over 45% in size; also: potency is read from the fitted curve at half-maximal effect
How it was run: as §4
% is scaled to controls: 0 for no effect and ±100 for the full control effect.

NNCCO
inactive: Potency [1] | Potency [2] | Potency [3] | max response [4] -1.69% | Potency [5] | Potency [6] | Potency [7] | Potency [8] | Potency [9] | outcome [10] | Potency [11] | Potency [12] | Potency [13] | Potency [14] | Potency [15] | Potency [16] | Potency [17] | Potency [18] | outcome [19] | Potency [20]

CCOC(C(=O)OCCN(C)C)(c1ccccc1)c1ccccc1
inactive: Potency [1] | Potency [2] | Potency [3] | max response [4] -21.4% | Potency [5] | Potency [6] | Potency [7] | Potency [8] | Potency [9] | outcome [10] | Potency [11] | Potency [12] | Potency [13] | Potency [14] | Potency [15] | Potency [17] | Potency [18] | outcome [19] | Potency [20]

O=C1CC[C@@]2(O)[C@H]3Cc4ccc(O)c5c4[C@@]2(CCN3CC2CC2)[C@H]1O5
inactive: Potency [1] | Potency [2] | Potency [3] | max response [4] 3.94% | Potency [5] | Potency [6] | Potency [7] | Potency [8] | Potency [9] | outcome [10] | Potency [11] | Potency [12] | Potency [13] | Potency [14] | Potency [15] | Potency [16] | Potency [18] | outcome [19] | Potency [20]

Nc1cccc2ccccc12
inactive: Potency [1] | Potency [2] | Potency [3] | max response [4] -9.7% and -1.99% | Potency [5] | Potency [6] | Potency [7] | Potency [8] | Potency [9] | outcome [10] | Potency [11] | Potency [12] | Potency [13] | Potency [14] | Potency [15] | Potency [16] | Potency [17] | Potency [18] | outcome [19] | Potency [20]

CC[N+]1(CCOC(=O)C(O)(c2ccccc2)c2ccccc2)CCCCC1
inactive: Potency [1] | Potency [2] | Potency [3] | max response [4] 4.06% | Potency [5] | Potency [6] | Potency [7] | Potency [8] | Potency [9] | outcome [10] | Potency [11] | Potency [12] | Potency [13] | Potency [14] | Potency [15] | Potency [16] | Potency [18] | outcome [19] | Potency [20]

C=CC(=O)NC(C)(C)CC(C)=O
inactive: Potency [1] | Potency [2] | Potency [3] | max response [4] 3.92% | Potency [5] | Potency [6] | Potency [7] | Potency [8] | Potency [9] | outcome [10] | Potency [11] | Potency [12] | Potency [13] | Potency [14] | Potency [15] | Potency [17] | Potency [18] | outcome [19]

CCC(C)Cl (configuration not stated)
inactive: Potency [1] | Potency [2] | Potency [3] | max response [4] 9.33% | Potency [5] | Potency [6] | Potency [7] | Potency [8] | Potency [9] | outcome [10] | Potency [11] | Potency [12] | Potency [13] | Potency [14] | Potency [15] | Potency [16] | Potency [17] | Potency [18] | outcome [19] | Potency [20]

CCOC(=O)C1OC1(C)c1ccccc1 (configuration not stated)
inactive: Potency [1] | Potency [2] | Potency [3] | max response [4] 0.105% and 2.55% | Potency [5] | Potency [6] | Potency [7] | Potency [8] | Potency [9] | outcome [10] | Potency [11] | Potency [12] | Potency [13] | Potency [14] | Potency [15] | Potency [16] | Potency [18] | outcome [19] | Potency [20]

C=C(C)C(=O)OCCCCOC(=O)C(=C)C
inactive: Potency [1] | Potency [2] | Potency [3] | max response [4] 5.43% | Potency [5] | Potency [6] | Potency [7] | Potency [8] | Potency [9] | outcome [10] | Potency [11] | Potency [12] | Potency [13] | Potency [14] | Potency [15] | Potency [16] | Potency [17] | Potency [18] | Potency [20]

C[N+]1(CCF)[C@@H]2CC[C@H]1CC(OC(=O)C(O)(c1ccccc1)c1ccccc1)C2 (some centres not stated)
inactive: Potency [1] | Potency [2] | Potency [3] | max response [4] 2.19% | Potency [5] | Potency [6] | Potency [7] | Potency [8] | Potency [9] | outcome [10] | Potency [11] | Potency [12] | Potency [13] | Potency [14] | Potency [15] | Potency [17] | Potency [18] | outcome [19] | Potency [20]

O=C(N[C@H]1CN2CCC1CC2)c1ccc2c(c1)OCCO2
inactive: Potency [1] | Potency [2] | Potency [3] | max response [4] 0.421% | Potency [5] | Potency [6] | Potency [7] | Potency [8] | Potency [9] | outcome [10] | Potency [11] | Potency [12] | Potency [13] | Potency [14] | Potency [15] | Potency [17] | Potency [18] | outcome [19] | Potency [20]

C[CH2][Hg][S]c1ccccc1C(=O)O
inactive: outcome [10] | Potency [12] | outcome [19]
active: Potency [1] 6.92 µM and 4.77 µM | Potency [2] 1.23 µM and 2.13 µM | Potency [3] 3.47 µM and 2.13 µM | Potency [4] 871 nM and 952 nM | Potency [5] 7.76 µM and 5.35 µM | Potency [6] 3.89 µM and 2.39 µM | Potency [7] 2.19 µM and 2.13 µM | Potency [8] 5.49 µM and 2.39 µM | Potency [9] 1.95 µM and 2.13 µM | Potency [11] 7.76 µM and 4.77 µM | Potency [13] 3.09 µM and 2.13 µM | Potency [14] 4.77 µM | Potency [15] 2.45 µM and 2.13 µM | Potency [16] 1.1 µM and 1.34 µM | Potency [18] 4.77 µM | Potency [20] 7.76 µM and 2.39 µM

NCCc1cc(O)c(O)cc1O
inactive: Potency [1] | Potency [2] | Potency [3] | max response [4] -1.21% | Potency [5] | Potency [6] | Potency [7] | Potency [8] | Potency [9] | outcome [10] | Potency [11] | Potency [12] | Potency [13] | Potency [14] | Potency [15] | Potency [17] | Potency [18]
